SMILES strings stand for the structures. “And” between values parts separate entries of the source, which are not always exact repeats. Equal values may be shown once. Inconclusive results are not listed. A structure can be active in one record and inactive in another. The source made the active and inactive calls. Unless noted, calls follow the shape of the dose curve; as a rule, active = well fitted curve in the direction sought with a large enough effect in the repeat runs; inconclusive = weak or mixed curves; inactive = no such curve, though single readings can be large; an effect the other way counts as inactive or inconclusive.

Our source for the Potency, outcome and activity change, positive = activation values is PubChem BioAssay (Tox21).

Test [1] is described as follows: qHTS assay to identify small molecule agonists of the hypoxia (HIF-1) signaling pathway - cell viability counter screen (AID 1224844; calls by dose curve; also: nearly all actives have a fitted effect of over 50% in size). An outline of the steps:
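In this counter screen, HRE-bla ME-180 cell viability after 17 hrs of compound exposure at 37C was read by CellTiter-Glo luminescence, multiplexed with the beta-lactamase reporter measurement.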
A general note: qHTS replaces the single test concentration by a dilution series.

Test [2] can be described thus: qHTS assay to identify small molecule agonists of H2AX (AID 1224845; active = well fitted activation curve with a large enough effect in the signal ratio in the repeat runs, not every such curve was filed as active; the % refers to the signal ratio). An outline of the steps:
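Wild-type CHO-K1 cells plated overnight, then exposed 3 hr at 37C to compounds at 15 concentrations (0.76% DMSO). Lysed, then HTRF anti-pH2AX(S139)-cryptate/anti-H2AX-d2 detection after 24 hr at room temperature; emissions 665 and 620 nm.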

The nature of test [3]: qHTS assay to identify small molecule agonists of H2AX - cell viability counter screen (AID 1224847; calls by dose curve; also: top concentration of the series differs between compounds; nearly all actives have a fitted effect of over 30% in size). An outline of the steps:
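CHO-K1 cells plated overnight at 37C, then exposed 3 h at 37C to compounds at 15 concentrations (0.76% DMSO final). Viability by CellTiter-Glo luminescence after 30 min at room temperature.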

A short description of test [4]: qHTS assay to identify small molecule antagonists of the estrogen related receptor (ERR) signaling pathway from Tox21 library (AID 1224848). Also: nearly all actives have a fitted effect of over 50% in size. Also: potency is read from the fitted curve at half-maximal effect. An outline of the steps:
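Tox21 10K compounds in DMSO tested for ERR pathway antagonism in NTP's ERR cell line; 18 h, 37 C exposure; ONE-Glo luminescence.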

Test [5] can be described thus: qHTS assay to identify small molecule agonists of the estrogen related receptor (ERR) signaling pathway from Tox21 library (AID 1224849; calls by dose curve; also: nearly all actives have a fitted effect of over 15% in size). As to conditions: ERR reporter cell line, ONE-Glo luciferase, 18 h. The gist of the method: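 Luciferase activity in ERR pathway reporter cells served as the agonist readout; exposure lasted 18 h at 37 C, with ONE-Glo detection after 30 min at room temperature.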

Test [6] is described as follows: qHTS RealTime-Glo MT Cell Viability Assay in HepG2 cells - 24 hour (AID 1224867). Also: nearly all actives have a fitted effect of over 50% in size. An outline of the steps: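 HepG2 cells were seeded at 600 cells/well together with NanoLuc luciferase and a cell-permeant prosubstrate, preincubated 5 h at 37 C/5% CO2, then pin-dosed with compounds in DMSO. Nonlytic luminescence from viable cells was read at each time point.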
Test [7] in a line: qHTS RealTime-Glo MT Cell Viability Assay in HEK293 cells - 32 hour (AID 1224868). Also: nearly all actives have a fitted effect of over 50% in size. Also: potency is read from the fitted curve at half-maximal effect. An outline of the steps: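 HEK293 cells were seeded at 600 cells/well together with NanoLuc luciferase and cell-permeant prosubstrate, preincubated 5 h at 37 C/5% CO2, then given compound in DMSO by pintool. Luminescence from viable-cell prosubstrate reduction was read repeatedly over 40 h.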
A short description of test [8]: A CellTox Green Cytotoxicity Assay to monitor cytotoxicity in HEK293 cells - 0 hour (AID 1224869). Also: nearly all actives have a fitted effect of over 50% in size. An outline of the steps:
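Real-time, in one plate: 600 HEK293 cells/well with dead-cell DNA dye, pinned compound after 5 h, 37 C incubation over 40 h; viable cells give no appreciable fluorescence.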

Test [9] in a line: qHTS RealTime-Glo MT Cell Viability Assay in HepG2 cells - 40 hour (AID 1224870). Also: nearly all actives have a fitted effect of over 50% in size. Also: potency is read from the fitted curve at half-maximal effect. The gist of the method:
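HepG2 cells mixed with RealTime-Glo MT reagents (NanoLuc plus cell-permeant prosubstrate) were seeded at 600 cells/well, incubated 5 h at 37 C/5% CO2, then pinned with compounds in DMSO; nonlytic luminescence tracked viability during 40 h treatment.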

The nature of test [10]: qHTS assay to identify small molecule agonists of the hypoxia (HIF-1) signaling pathway (AID 1224846; active = well fitted activation curve with a large enough effect in the signal ratio in the repeat runs, not every such curve was filed as active; the % refers to the signal ratio). An outline of the steps: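 ME-180 HRE-bla reporter cells; compounds in DMSO, 17 h at 37C; read-out beta-lactamase via CCF4-AM FRET.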
% is scaled to controls: 0 for no effect and ±100 for the full control effect.

In the case of `COc1ccc(OC)c(C(O)CNC(=O)CN)c1` (configuration not stated), the Potency entry in [1], in test [3], in [4], in test [6], in [7] and in test [8] was “inactive” in each case. The Potency entry in test [9] was “inactive”. For the same compound, in test [2], the compound was classed as inactive. The activity change, positive = activation in test [5] (at 42.5 µM (top of the series)) was -0.419% (inactive); in [5] (at 92.4 µM (top of the series)), -28% (inactive).
For the compound `OC[C@H]1O[C@@H]2O[C@H]3[C@H](O)[C@@H](O)[C@@H](O[C@H]4[C@H](O)[C@@H](O)[C@@H](O[C@H]5[C@H](O)[C@@H](O)[C@@H](O[C@H]6[C@H](O)[C@@H](O)[C@@H](O[C@H]7[C@H](O)[C@@H](O)[C@@H](O[C@H]8[C@H](O)[C@@H](O)[C@@H](O[C@H]1[C@H](O)[C@H]2O)O[C@@H]8CO)O[C@@H]7CO)O[C@@H]6CO)O[C@@H]5CO)O[C@@H]4CO)O[C@@H]3CO`, the Potency result in test [1], in test [10], in [3], in [6], in test [7] and in test [8] was “inactive” throughout. Further, in [9], the Potency entry is “inactive”. The call in [2] was inactive.
On to `Cc1c(OCC(F)(F)F)ccnc1CS(=O)c1nc2ccccc2[nH]1` (configuration not stated), for which the Potency entry in [1], in test [3], in [4], in [6] and in [8] was “inactive” in each case. The outcome in [2] was inactive. Further, the activity change, positive = activation in test [5] (at 42.5 µM (top of the series)) was -8.69% (active); in test [5] (at 92.4 µM (top of the series)), -7.88% (inactive). The Potency in test [7] is 19.5 µM (active) and 10.7 µM (active).
With `Cc1ncc[nH]1`, the Potency result in [1], in test [10], in [3], in test [6], in test [7] and in test [8] was “inactive” throughout. Besides, the Potency entry in test [9] is “inactive”. Further, the compound was called inactive in [2].
For the compound `CCCCNS(=O)(=O)c1ccccc1`, the Potency entry in test [1], in test [10], in [3], in [6] and in [8] was “inactive” in each case. For the same compound, in test [2], the compound was called inactive. The Potency entry in test [7] is “inactive and 4.36 µM (active)”.
Consider `Cc1ccc(C)c(O)c1C`, for which the Potency entry in test [1], in test [10], in test [3], in test [6], in test [7] and in test [8] was “inactive” each time. For the same compound, in test [9], the Potency result is “inactive”. Moreover, the outcome in test [2] was inactive.
On to `OCCO`, for which the Potency entry in test [1], in test [10], in test [3], in test [6], in [7] and in [8] was “inactive” throughout. The Potency result in test [9] was “inactive”. Moreover, the outcome in test [2] was inactive.
With `Cc1c(C(N)=O)cc([N+](=O)[O-])cc1[N+](=O)[O-]`, the Potency entry in test [1], in test [10], in test [3], in [6], in test [7] and in test [8] was “inactive” in each case. For the same compound, in test [2], the outcome was inactive.
For the compound `O=C(c1ccccc1)c1ccc(O)cc1O`, the Potency result in test [1], in test [10], in test [3], in [6], in test [7] and in test [8] was “inactive” throughout. For the same compound, the Potency result in test [9] was “inactive”. Also, the compound was called inactive in test [2].
For the compound `COc1ccc(C(=O)CC(=O)c2ccc(C(C)(C)C)cc2)cc1`, the Potency entry in [1], in test [10], in test [3], in test [6], in test [8] and in [9] was “inactive” each time. For the same compound, in test [2], the outcome was inactive. In test [7], the Potency was 29.6 µM (active) and inactive.
As for `C=CC(C)(CCC=C(C)C)OC(C)=O` (configuration not stated), the Potency result in test [1], in [10], in test [3], in test [6], in test [7] and in test [8] was “inactive” throughout. For the same compound, in test [9], the Potency result was “inactive”. For the same compound, in [2], the call was inactive.
For the compound `CCCCC(CC)COP(=O)(OCC(CC)CCCC)OCC(CC)CCCC` (configuration not stated), the Potency entry in test [1], in test [10], in test [3], in test [6], in test [7] and in [8] was “inactive” throughout. In test [9], the Potency result was “inactive”. For the same compound, the result in [2] was inactive.
Turning to `O=Cc1ccccc1O`, the Potency result in [1], in test [10], in [3], in test [6], in test [7] and in [8] was “inactive” throughout. The call in [2] was inactive.
For `CCCCCCCCCC(=O)OC`, the Potency entry in [1], in [10], in test [3], in test [6], in test [7] and in test [8] was “inactive” throughout. In addition, the Potency result in test [9] was “inactive”. For the same compound, the compound was called inactive in [2].
As for `O=C(OCc1ccccc1)c1ccccc1O`, the Potency result in test [1], in [10], in test [3], in [6], in test [7] and in [8] was “inactive” each time. For the same compound, the Potency entry in [9] was “inactive”. Moreover, the outcome in test [2] was inactive.
With `c1ccc(Nc2ccccc2)cc1`, the Potency result in [1], in test [10], in [6] and in test [8] was “inactive” each time. Besides, the compound was called inactive in test [2]. Also, the Potency in test [4] was 27.3 µM (active) and inactive; in [7], 19.5 µM (active) and inactive; in test [9], 43.6 µM (active) and inactive. For the same compound, in test [5] (at 92.4 µM (top of the series)), the activity change, positive = activation is -73.5% (inactive) and -5.69% (inactive).
Consider `c1ccncc1`, for which the Potency result in test [1], in test [10], in [3], in [6], in [7] and in test [8] was “inactive” each time. Also, in test [2], the outcome was inactive.
As to `CC(=O)CC/C=C(\C)CCC=C(C)C`, the Potency entry in test [1], in [10], in [3], in [6], in [7] and in test [8] was “inactive” each time. For the same compound, the outcome in test [2] was inactive.
For the compound `CC(C(=O)O)c1cccc(C(=O)c2ccccc2)c1` (configuration not stated), the Potency entry in test [1], in test [3], in [4], in [6], in [7] and in test [8] was “inactive” each time. For the same compound, the Potency entry in test [9] was “inactive”. In addition, in test [2], the outcome was inactive. The activity change, positive = activation was 0.181% (inactive) in test [5] (at 42.5 µM (top of the series)) and 2.6% (inactive) in test [5] (at 92.4 µM (top of the series)).
Turning to `CC1=CCC(C(C)(C)O)CC1` (configuration not stated), the Potency result in [1], in test [10], in [3], in test [6], in test [7] and in test [8] was “inactive” throughout. Further, the Potency result in [9] was “inactive”. For the same compound, the result in test [2] was inactive.
On to `CC(=O)c1ccccn1`, for which the Potency entry in [1], in test [10], in [3], in test [6], in test [7] and in test [8] was “inactive” in each case. Further, in [9], the Potency result is “inactive”. The compound was classed as inactive in test [2].
Turning to `CCC(C)(O)CCCC(C)C` (configuration not stated), the Potency result in [1], in test [10], in test [3], in test [6], in test [7] and in [8] was “inactive” each time. Moreover, the Potency result in test [9] was “inactive”. Further, in test [2], the result was inactive.
Consider `OC(CCl)CCl`, for which the Potency result in test [1], in test [10], in test [3], in test [6], in test [7] and in [8] was “inactive” each time. Besides, the compound was classed as inactive in test [2].
Consider `COC(=O)c1ccccc1`, for which the Potency entry in [1], in [10], in [3], in test [6], in test [8] and in test [9] was “inactive” each time. The compound was classed as inactive in [2]. Also, the Potency entry in test [7] is “inactive and 11 µM (active)”.
